Measurements from PubChem BioAssay (EPA / NIEHS).
Activity calls are given as the source filed them. How the source made its calls: active means hit-call score of the fitted dose curve at least 0.9, where 1 is the maximum; inactive means score below 0.9.

Test: APR_HepG2_StressKinase_1hr: Apredica 1-hour HepG2 Assay for Stress Kinase (AID 2282906)
Conditions: HepG2 stress kinase (phospho-c-Jun) imaging, actives raise or lower the signal
Protocol: APR_HepG2_1hr is a cell-based, multiplexed-readout assay that uses HepG2, a human liver cell line, with measurements taken at 1 hour after chemical dosing in a 384-well plate.APR_HepG2_StressKinase_1hr is one of 10 assay component(s) measured or calculated from the APR_HepG2_1hr assay. It is designed to make measurements of enzyme activity, a form of enzyme reporter, as detected with fluorescence intensity signals by HCS Fluorescent Imaging technology.Data from the assay component APR_HepG2_StressKinase_1hr was analyzed into 1 assay endpoint. This assay endpoint, APR_HepG2_StressKinase_1hr, was analyzed with bidirectional fitting relative to DMSO as the negative control and baseline of activity. Using a type of enzyme reporter, measures of protein for gain or loss-of-signal activity can be used to understand the signaling at the pathway-level as they relate to the gene . Furthermore, this assay endpoint can be referred to as a primary readout, because this assay has produced multiple assay endpoints where this one serves a signaling function. To generalize the intended target to other relatable targets, this assay endpoint is annotated to the cell cycle intended target family, where the subfamily is stress response.
Cells were treated with dimethyl sulfoxide (DMSO) as a solvent control at a final concentration of 0.5% v/v or with compounds in DMSO with a resulting final DMSO concentration of 0.5% v/v. Compound treatment was done at concentrations of 0.39, 0.78, 1.56, 3.12, 6.24, 12.5, 25, 50, 100, and 200 uM in duplicate on each plate. Cells were treated with compounds for 1, 24, or 72 hr. Carbonyl […] m-chloro-phenylhydrazone (CCCP) and taxol were used as positive controls for mitochondrial function and cytoskeletal stability, respectively; DMSO served as the negative control for this experiment. Cells were fixed by the direct addition of 50 uL formaldehyde in Hank's Balanced Salt Solution (HBSS) to a final concentration of 3.7%. After incubation in the fixation medium for 30 min at room temperature (293-298 K), cells were rinsed twice with HBSS and treated with cell permeabilization buffer (16 uL of 0.5% Triton X-100) for 10 min at room temperature (293-298 K) before labeling. For mitochondrial membrane potential and mitochondrial measurements, pre-fixed cells were incubated with 50 uL of MitoTracker Red CMXRos (Invitrogen) at a concentration of 250 nM for 30 min before fixation. In the remaining cases, post-fixed cells were labeled by incubation with a multiplexed mixture of primary antibodies in HBSS for 60 min at room temperature (293-298 K) to detect immunoreactivity of c-Jun (1:500), phospho-histone H3 (1:100), phospho-histone H2A.x (1:200), p53 (1:400), alpha-tubulin (1:200) and Hoechst 33342 (2 ug/mL). Cells were labeled for multiplexed imaging on two separate plates: a) Hoechst 33342, MitoTracker Red, phospho-histone H3, and alpha-tubulin, and b) Hoechst 33342, phospho-histone H2A.x, and c-Jun. A final rinse with HBSS (50 uL) was performed before analysis. The primary and secondary antibodies for the proteins were phospho-histone H3 (rabbit anti-phospho-histone H3 and FITC-donkey anti-rabbit IgG), phospho-histone H2A.x (mouse anti-phospho-histone H2A.x and FITC-donkey anti-mouse IgG), c-Jun (rabbit anti-phospho-c-Jun and Cy3-donkey anti-rabbit IgG), p53 (sheep anti-p53 and Cy5-donkey anti-sheep IgG), alpha-tubulin (mouse anti-alpha-tubulin and Cy5-donkey anti-mouse IgG). These antibodies are available as the CellCiphr HepG2 assay kit (Millipore).Digital images of each well were captured using a Cellomics ArrayScan VTI (Thermo Scientific Cellomics) (0.8 NA objective, 0.63x optical coupler, and XF-93 filter set) at 20x magnification. The images were acquired using the autofocus feature of the ArrayScan instrument, which entails the following steps. First, the camera focuses on channel 1 (Hoechst 33342), where nuclei are identified. Second, a Z offset of 1 um is used for capturing mitochondria (MitoTracker Red). […]

**Q.** For O=C(O)C1(C(=O)Nc2ccc(Cl)cc2Cl)CC1, which outcome is on record?
**A.** inactive

**Q.** With CCC(O)=C1C(=O)CC(C(=O)O)CC1=O (stereo not given) as the compound, how does the outcome read?
**A.** inactive

**Q.** For CCN(CC)C(=O)c1cccc(C)c1, which outcome is on record?
**A.** inactive

**Q.** For CCOC(=O)C(C)Oc1ccc(Oc2nc3ccc(Cl)cc3o2)cc1 (stereo not given), which outcome is on record?
**A.** inactive

**Q.** For CCNc1nc(N)nc(Cl)n1, which outcome is on record?
**A.** inactive

**Q.** Which outcome does the source give for CCCOC(=O)c1ccc(C(=O)OCCC)nc1 here?
**A.** inactive

**Q.** With N#CSCSc1nc2ccccc2s1 as the compound, how does the AC50 read?
**A.** 33.3 µM (active)

**Q.** For CC(C)(c1ccc(O)cc1)c1ccc(O)cc1, which outcome is on record?
**A.** inactive

**Q.** For CCCCC(CC)CN1C(=O)C2C3C=CC(C3)C2C1=O (stereo not given), which outcome is on record?
**A.** inactive

**Q.** For CN(C)C(=O)Nc1ccc(Cl)c(Cl)c1, which outcome is on record?
**A.** inactive

**Q.** For C#CCOC(=O)[C@@H](C)Oc1ccc(Oc2ncc(Cl)cc2F)cc1, which outcome is on record?
**A.** inactive

**Q.** With c1ccc(Nc2ccccc2)cc1 as the compound, how does the outcome read?
**A.** inactive

**Q.** For COC(=O)c1ccccc1S(=O)(=O)NC(=O)Nc1nc(OC(F)F)cc(OC(F)F)n1, which outcome is on record?
**A.** inactive

**Q.** Which outcome does the source give for CCCCOC(=O)[C@@H](C)Oc1ccc(Oc2ccc(C(F)(F)F)cn2)cc1 here?
**A.** inactive

**Q.** For C=CCOC(Cn1ccnc1)c1ccc(Cl)cc1Cl (stereo not given), which outcome is on record?
**A.** inactive

**Q.** For COc1c(Cl)ccc(Cl)c1C(=O)O, which outcome is on record?
**A.** inactive

**Q.** For CC1(C)C(C=C(Cl)Cl)C1C(=O)OCc1cccc(Oc2ccccc2)c1 (stereo not given), which outcome is on record?
**A.** inactive

**Q.** Which AC50 does the source give for CCCN(CCC)c1c([N+](=O)[O-])cc(C(F)(F)F)c(N)c1[N+](=O)[O-] here?
**A.** 75.8 µM (active)

**Q.** For COC(=O)c1ccc(CNS(C)(=O)=O)cc1S(=O)(=O)NC(=O)Nc1nc(OC)cc(OC)n1, which outcome is on record?
**A.** inactive

**Q.** For CCSC(=O)N(CC(C)C)CC(C)C, which outcome is on record?
**A.** inactive

**Q.** With COC(=O)c1cccc(C)c1S(=O)(=O)NC(=O)Nc1nc(OCC(F)(F)F)nc(N(C)C)n1 as the compound, how does the outcome read?
**A.** inactive

**Q.** For COCCO, which outcome is on record?
**A.** inactive

**Q.** With CCC(C)OC(=O)N1CCCCC1CCO (stereo not given) as the compound, how does the outcome read?
**A.** inactive

**Q.** With O=C(Nc1ccc([N+](=O)[O-])cc1Cl)c1cc(Cl)ccc1O as the compound, how does the AC50 read?
**A.** 0.364 µM (active)

**Q.** With CCN(Cc1c(F)cccc1Cl)c1c([N+](=O)[O-])cc(C(F)(F)F)cc1[N+](=O)[O-] as the compound, how does the outcome read?
**A.** inactive

**Q.** With CC(C)(C)[C@@H](O)[C@@H](Cc1ccc(Cl)cc1)n1cncn1 as the compound, how does the outcome read?
**A.** inactive

**Q.** With Oc1ccc(C(c2ccc(O)cc2)C(Cl)(Cl)Cl)cc1 as the compound, how does the AC50 read?
**A.** 94.2 µM (active)

**Q.** For CCCCOCCOCCOCc1cc2c(cc1CCC)OCO2, which outcome is on record?
**A.** inactive

**Q.** Which outcome does the source give for CCCN(CCC)C(=O)SCC here?
**A.** inactive

**Q.** For CCCOC(=O)NCCCN(C)C, which outcome is on record?
**A.** inactive

**Q.** For Cc1nn(C)c(Oc2ccccc2)c1C=NOCc1ccc(C(=O)OC(C)(C)C)cc1, which outcome is on record?
**A.** inactive

**Q.** For CCCCC(CC)COC(=O)c1ccccc1C(=O)O (stereo not given), which outcome is on record?
**A.** inactive

**Q.** With CCOC(=O)COc1cc(-n2ncc(C(F)(F)F)c(C)c2=O)c(F)cc1Cl as the compound, how does the outcome read?
**A.** inactive

**Q.** With S=C(S)NCCNC(=S)S.[Mn+2].[S-]C([S-])=NCCN=C([S-])[S-].[Zn+2] as the compound, how does the outcome read?
**A.** inactive

**Q.** With COc1nc(C)nc(NC(=O)NS(=O)(=O)c2ccccc2OCCCl)n1 as the compound, how does the outcome read?
**A.** inactive

**Q.** With COC(=O)c1c(Cl)nn(C)c1S(=O)(=O)NC(=O)Nc1nc(OC)cc(OC)n1 as the compound, how does the outcome read?
**A.** inactive

**Q.** For OB(O)O, which outcome is on record?
**A.** inactive

**Q.** With CSC(=O)c1cccc2nnsc12 as the compound, how does the outcome read?
**A.** inactive

**Q.** With COC(=O)CSc1cc(N=c2sc(=O)n3n2CCCC3)c(F)cc1Cl as the compound, how does the outcome read?
**A.** inactive

**Q.** For CCOC(=O)[C@H](C)Oc1ccc(Oc2nc3ccc(Cl)cc3o2)cc1, which outcome is on record?
**A.** inactive
